# Measured values published in PubChem BioAssay (Tox21).
# Where “and” joins values, the source holds several entries; their conditions need not be identical. Equal entries are not always repeated. Records with an inconclusive call do not appear. Entries that show only a call come without a potency. A structure can be active in one record and inactive in another. Calls of active or inactive are those of the source. Calls come from the whole dose curve; as a rule, active = well fitted cell-killing curve with a large enough effect in the repeat runs; inconclusive = weak or mixed curves, or effect the other way; inactive = flat fitted curve, though single readings scatter.
# Test: qHTS assay to identify small molecule agonists of the estrogen receptor beta (ER-beta) signaling pathway - cell viability counter screen (AID 1259380); note: nearly all actives have a fitted effect of over 30% in size
# Details: ER-beta-bla HEK293T viability, CellTiter-Glo luminescence, 16 h; series mostly up to 92.4 µM
# Description: National Center for Advancing Translational Sciences [NCATS]
# NIH Chemical Genomics Center [NCGC]
# U.S. Environmental Protection Agency [EPA]
# National Institutes of Environmental Health Sciences [NIEHS]
# National Toxicology Program [NTP]
# U.S. Food and Drug Administration [FDA]
# Estrogen receptor (ER), a nuclear hormone receptor, plays an important role in development, metabolic homeostasis and reproduction. Two subtypes of ER, ER-alpha and ER-beta, have similar expression patterns with some uniqueness in both types. Endocrine disrupting chemicals (EDCs) and their interactions with steroid hormone receptors like ER causes disruption of normal endocrine function. To identify the compounds that activate ER signaling, an ER beta-UAS-bla GripTite cell line (Life Technologies, Madison, WI, USA) containing a beta-lactamase reporter gene under the control of an UAS response element was used to screen Tox21 10K compound library. The cytotoxicity of the Tox21 compound library against the ER-beta-bla cell line was tested in parallel by measuring the cell viability using CellTiter-Glo assay in the same wells.
# Tox21 Assay Protocol Summary:
# ER-beta-UAS-bla HEK293T cells were dispensed at 2,000 cells/5 uL of assay medium containing 2% charcoal stripped FBS per well into black wall/clear-bottom 1536-well plates using a Multidrop Combi (ThermoFisher Scientific, Waltham, MA) dispenser. After the assay plates were incubated at a 37C and 5% CO2 for 6 hr, 23 nL of compounds dissolved in DMSO, positive controls or DMSO only was transferred to the assay plate by a Pintool station (Kalypsys, San Diego, CA). The plates were incubated at 37C and 5% CO2 for 16 hr. Then 1 uL of LiveBLAzerTM B/G FRET substrate was added using a BioRAPTR FRD (Flying Reagent Dispenser, Aurora Discovery, San Diego, CA) and then the plates were incubated at room temperature for 2 hours, and fluorescence intensity was measured by an Envision plate reader (PerkinElmer, Shelton, CT). For cell viability readout that measures cytotoxicity, 4 uL/well of CellTiter-Glo reagent was added into the assay plates using a FRD. After 30 min incubation at room temperature, the luminescence intensity in the plates was measured using a ViewLux (PerkinElmer) plate reader.
# Potency is the fitted concentration of half-maximal effect.
Compound,Potency,"activity change, negative = cytotoxicity"
CCCCCCOC(=O)C(C)CC (stereo not given),inactive,–
CCCCCCCCCCC[C@@H](C[C@@H]1OC(=O)[C@H]1CCCCCC)OC(=O)[C@H](CC(C)C)NC=O,inactive,–
CC(C)(C)NSc1nc2ccccc2s1,inactive,–
Cc1ccc(-c2ccccc2)cc1,inactive,–
O=C(Nc1ccc2c(O)c(N=Nc3ccc(N=Nc4ccc(S(=O)(=O)O)cc4)cc3)c(S(=O)(=O)O)cc2c1)c1ccccc1,inactive,–
CC(C(=O)O)c1ccc2c(c1)[nH]c1ccc(Cl)cc12 (stereo not given),29.8 µM (active),–
Nc1ccc(NCCO)c([N+](=O)[O-])c1,inactive,–
CN(C)CCN1CCN(c2cccc(Cl)c2)C1=O,inactive,–
O=C1NC(=O)[C@@H]2CC=CC[C@H]12,27.3 µM (active),–
Cc1cccc(C(=O)O)c1O,inactive,–
COc1cccc2c1C(=O)c1c(O)c3c(c(O)c1C2=O)C[C@@](O)(C(C)=O)C[C@@H]3O[C@H]1C[C@H](N)[C@H](O)[C@H](C)O1,77.4 µM (active) and inactive,–
Nc1nc(N)nc(-c2cc(Cl)ccc2Cl)n1,inactive,–
COC(C)=O,inactive,–
Nc1ccc(C(=O)O)c(O)c1,inactive,–
CCO[Si](OCC)(OCC)OCC,inactive,–
Cc1cc(C(C#N)c2ccc(Cl)cc2)c(Cl)cc1NC(=O)c1cc(I)cc(I)c1O (stereo not given),11.9 µM (active),–
Cc1c(C)c2c(c(C)c1OC(=O)c1cccnc1)CC[C@@](C)(CCC[C@H](C)CCC[C@H](C)CCCC(C)C)O2,inactive,–
COC(=O)c1ccccc1C,inactive,–
CCCCCC/C=C\CCCCCCCC(=O)O,inactive,–
O=C(O)CCN(C1(C(=O)NO)CCCC1)S(=O)(=O)c1ccc(Oc2ccc(F)cc2)cc1,inactive,–

Compound,Potency,"activity change, negative = cytotoxicity"
NC(=O)c1cccc([N+](=O)[O-])c1,inactive,–
C=CC(=O)OCCOC(=O)C=C,inactive,–
CC(=O)[C@H]1CC[C@H]2[C@@H]3CCC4=CC(=O)CC[C@]4(C)[C@H]3CC[C@]12C,54.2 µM (active) and 61.1 µM (active),–
OC1CCCc2ccccc21 (stereo not given),inactive,–
Cc1c(C)c([N+](=O)[O-])c(C(C)(C)C)c([N+](=O)[O-])c1C,inactive,–
Cc1cc(C(C)(C)C)c(O)c(C)c1Cn1c(=O)n(Cc2c(C)cc(C(C)(C)C)c(O)c2C)c(=O)n(Cc2c(C)cc(C(C)(C)C)c(O)c2C)c1=O,inactive,–
CC(C)(C)C1CCC(=O)CC1,inactive,–
ClCCl,inactive,–
O=C(O)c1cccc(C(F)(F)F)c1,inactive,–
CC(C)Cn1cnc2c(N)nc3ccccc3c21,–,0.961% [at 19 µM] (inactive)
Cc1cccc2cccnc12,inactive,–
Nc1nc2c(ncn2COCCO)c(=O)[nH]1,inactive,–
CCCCCCCCCCOC(=O)c1ccccc1C(=O)OCCCCCCCC,inactive,–
COC(=O)C1=C(C)NC(C)=C(C(=O)OCCN2CCN(C(c3ccccc3)c3ccccc3)CC2)C1c1cccc([N+](=O)[O-])c1 (stereo not given),inactive,–
CC(N=C(NC#N)Nc1ccncc1)C(C)(C)C (stereo not given),inactive,–
C1CCC(SSC2CCCCC2)CC1,inactive,–
Cc1ccc(O)c(N)c1,24.4 µM (active),–
COc1ccc(-c2coc3cc(O)ccc3c2=O)cc1,inactive,–
CC[N+](CC)(CC)CCOC(=O)C(C1CCCC1)C1CCCC1,inactive,–
CN(C)[C@@H](CCOc1cccc2ccccc12)c1ccccc1,23.7 µM (active),–
